# A number with no mark means an inactive call. Inconclusive results are not listed. A call without a number means that no potency is given here. Calls of active or inactive are those of the source. Unless noted, calls come from the whole dose curve; as a rule, active = well fitted curve in the direction sought with a large enough effect; inconclusive = small, poorly fitted or top-dose-only effect, or another doubt; inactive = no such curve, though single readings can be large; an effect the other way counts as inactive or inconclusive.
# Tests used:
# [1] = biological target: Luciferin 4-monooxygenase (Photinus pyralis) (UniProt P08659); assay: Biochemical firefly luciferase enzyme assay for NPC (AID 624030); note: nearly all actives have a fitted effect of over 70% in size; note: potency is the fitted concentration of half-maximal effect
# Sequence of Luciferin 4-monooxygenase (Photinus pyralis) (P08659 whole entry, looked up): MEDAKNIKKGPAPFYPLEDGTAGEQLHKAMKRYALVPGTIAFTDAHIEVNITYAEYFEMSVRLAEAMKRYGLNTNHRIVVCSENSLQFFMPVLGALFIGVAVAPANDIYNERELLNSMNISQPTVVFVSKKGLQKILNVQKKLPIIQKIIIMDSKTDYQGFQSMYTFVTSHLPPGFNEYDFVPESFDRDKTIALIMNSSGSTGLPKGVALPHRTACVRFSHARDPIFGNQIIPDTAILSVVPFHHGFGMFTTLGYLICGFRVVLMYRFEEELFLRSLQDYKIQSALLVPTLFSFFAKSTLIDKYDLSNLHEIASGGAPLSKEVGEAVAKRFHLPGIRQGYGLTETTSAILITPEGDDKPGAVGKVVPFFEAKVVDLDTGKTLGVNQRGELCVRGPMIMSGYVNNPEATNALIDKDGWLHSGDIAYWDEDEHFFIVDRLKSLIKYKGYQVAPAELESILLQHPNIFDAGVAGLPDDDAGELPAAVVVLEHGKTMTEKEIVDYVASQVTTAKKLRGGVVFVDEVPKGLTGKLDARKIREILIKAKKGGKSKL
# Procedure, shortened: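 Direct inhibition of firefly luciferase enzyme (10 nM final, 50 mM Tris Acetate) assessed by luminescence within 5 minutes. Percent activity scaled between DMSO and PTC124 positive control, with concentration-effect curves classified by fit quality and response.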
# [2] = biological target: Voltage-gated inwardly rectifying potassium channel KCNH2 (Homo sapiens) (UniProt Q12809); assay: qHTS Assay for Small Molecule Inhibitors of the Human hERG Channel Activity (AID 588834);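 note: top concentration of the series differs between compounds; lower thallium flux fluorescence means stronger hERG block; nearly all actives have a fitted effect of over 50% in size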
# Sequence of Voltage-gated inwardly rectifying potassium channel KCNH2 (Homo sapiens) (Q12809 whole entry, looked up): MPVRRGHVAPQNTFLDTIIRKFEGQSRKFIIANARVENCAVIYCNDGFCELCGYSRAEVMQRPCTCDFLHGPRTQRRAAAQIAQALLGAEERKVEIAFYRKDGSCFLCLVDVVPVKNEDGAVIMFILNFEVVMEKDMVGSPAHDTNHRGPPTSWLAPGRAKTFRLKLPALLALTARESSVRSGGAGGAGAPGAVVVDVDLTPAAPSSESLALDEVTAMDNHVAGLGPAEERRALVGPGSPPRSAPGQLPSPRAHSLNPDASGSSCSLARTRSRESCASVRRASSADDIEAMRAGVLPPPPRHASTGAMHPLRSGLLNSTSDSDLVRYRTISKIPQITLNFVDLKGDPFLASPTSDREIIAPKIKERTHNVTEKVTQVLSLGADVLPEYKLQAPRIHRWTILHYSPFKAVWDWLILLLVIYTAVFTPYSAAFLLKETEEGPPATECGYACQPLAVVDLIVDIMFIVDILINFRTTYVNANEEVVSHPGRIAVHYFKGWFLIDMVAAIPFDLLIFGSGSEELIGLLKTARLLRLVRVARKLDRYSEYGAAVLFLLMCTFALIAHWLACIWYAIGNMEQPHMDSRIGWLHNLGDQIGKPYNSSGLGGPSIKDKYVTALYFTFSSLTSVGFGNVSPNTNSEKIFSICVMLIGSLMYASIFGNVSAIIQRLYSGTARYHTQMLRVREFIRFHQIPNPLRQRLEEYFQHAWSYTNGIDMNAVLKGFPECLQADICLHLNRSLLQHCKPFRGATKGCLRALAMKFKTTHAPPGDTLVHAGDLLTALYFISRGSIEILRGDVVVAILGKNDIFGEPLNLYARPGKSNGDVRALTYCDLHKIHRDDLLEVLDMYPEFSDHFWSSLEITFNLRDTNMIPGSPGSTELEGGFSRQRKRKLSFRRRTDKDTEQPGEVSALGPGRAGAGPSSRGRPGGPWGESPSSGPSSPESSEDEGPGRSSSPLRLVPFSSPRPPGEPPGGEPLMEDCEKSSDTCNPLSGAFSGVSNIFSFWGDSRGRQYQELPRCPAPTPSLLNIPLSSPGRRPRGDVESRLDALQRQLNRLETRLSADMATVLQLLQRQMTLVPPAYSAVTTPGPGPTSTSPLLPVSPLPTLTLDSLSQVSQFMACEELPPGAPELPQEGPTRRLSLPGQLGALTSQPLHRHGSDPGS
# Procedure, shortened: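 Concentration-response qHTS measuring drop in thallium-sensitive dye signal. U2OS cells carrying BacMam hERG; compound exposure ~10 min, then stimulation buffer and 2 min read at 1 sec intervals.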
# [3] = S16 Schwann cell viability assay (CellTiter-Glo assay) (AID 624031);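 note: native untransfected S16 rat Schwann cells; cellular ATP luminescence as a viability measure; series mostly up to about 58 µM; nearly all actives have a fitted effect of over 70% in size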
# Procedure, shortened: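 Following overnight culture in 10% FBS DMEM, parental S16 rat Schwann cells are dosed for 24 h at 37 °C. Viability is read as CellTiter-Glo luminescence and expressed as % activity relative to DMSO (0%) and no-cell wells.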
# [4] = S16 Schwann cell PMP22 intronic element firefly luciferase assay (AID 624032); note: nearly all actives have a fitted effect of over 30% in size; note: potency is the fitted concentration of half-maximal effect
# Procedure, shortened: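 Luciferase reporter of PMP22 intronic-element expression in stably transfected S16 rat Schwann cells, read by ONE-Glo luminescence after 24 h compound exposure at 37 C. Activity scaled between DMSO (0%) and positive-control PTC124; concentration-effect curves quality-classified.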
# [5] = S16 Schwann cell PMP22 intronic element beta-lactamase assay (AID 624044; calls by dose curve; note: nearly all actives have a fitted effect of over 15% in size)
# Procedure, shortened: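 Rat S16 Schwann cells with beta-Lac driven by a PMP22 intronic element, compound-treated 24 h at 37 °C. LiveBLAzer FRET B/G read: 460 nm normalized to potassium clavulanate vs DMSO; 535 nm FRET as viability; concentration-effect curves classified.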
# [6] = biological target: Glutaminase kidney isoform, mitochondrial (Homo sapiens) (UniProt O94925); assay: qHTS for Inhibitors of Glutaminase (GLS): LOPAC Validation (AID 624146);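 note: glutamate product detected by oxidase and peroxidase coupled Amplex red fluorescence gain; series mostly up to about 46 µM; nearly all actives have a fitted effect of over 60% in size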
# Sequence of Glutaminase kidney isoform, mitochondrial (Homo sapiens) (O94925 whole entry, looked up, canonical isoform): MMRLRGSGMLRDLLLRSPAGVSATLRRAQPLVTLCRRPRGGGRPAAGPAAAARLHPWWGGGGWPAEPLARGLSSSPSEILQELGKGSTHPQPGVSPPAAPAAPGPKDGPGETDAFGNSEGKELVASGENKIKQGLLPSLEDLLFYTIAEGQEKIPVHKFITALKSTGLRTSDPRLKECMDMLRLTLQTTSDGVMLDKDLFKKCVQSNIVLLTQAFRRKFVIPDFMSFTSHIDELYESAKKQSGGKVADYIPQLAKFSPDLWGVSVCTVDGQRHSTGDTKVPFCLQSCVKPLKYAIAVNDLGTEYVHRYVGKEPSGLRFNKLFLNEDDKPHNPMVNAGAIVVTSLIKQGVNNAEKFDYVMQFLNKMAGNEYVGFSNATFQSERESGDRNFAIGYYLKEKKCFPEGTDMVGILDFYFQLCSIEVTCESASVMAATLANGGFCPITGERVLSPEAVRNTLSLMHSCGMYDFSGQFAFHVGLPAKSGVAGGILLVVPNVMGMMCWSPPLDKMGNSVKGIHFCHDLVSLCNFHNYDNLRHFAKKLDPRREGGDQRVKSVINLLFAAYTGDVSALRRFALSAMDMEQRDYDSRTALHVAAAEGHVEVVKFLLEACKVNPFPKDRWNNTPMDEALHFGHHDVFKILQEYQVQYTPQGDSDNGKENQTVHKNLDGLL
# Procedure, shortened: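 Compounds were pin-transferred onto hKGA, after which L-glutamine (1 mM solution) and a detection mix of glutamate oxidase, HRP and Amplex Red were added. Initial and 30 min RT fluorescence reads were collected.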
# [7] = biological target: Glucagon-like peptide 1 receptor (Homo sapiens) (UniProt P43220); assay: qHTS of GLP-1 Receptor Agonists: LOPAC Validation (AID 624148);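 note: luminescence from a luciferase reporter switched on by cAMP; higher luminescence signal means agonism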
# Sequence of Glucagon-like peptide 1 receptor (Homo sapiens) (P43220 whole entry, looked up): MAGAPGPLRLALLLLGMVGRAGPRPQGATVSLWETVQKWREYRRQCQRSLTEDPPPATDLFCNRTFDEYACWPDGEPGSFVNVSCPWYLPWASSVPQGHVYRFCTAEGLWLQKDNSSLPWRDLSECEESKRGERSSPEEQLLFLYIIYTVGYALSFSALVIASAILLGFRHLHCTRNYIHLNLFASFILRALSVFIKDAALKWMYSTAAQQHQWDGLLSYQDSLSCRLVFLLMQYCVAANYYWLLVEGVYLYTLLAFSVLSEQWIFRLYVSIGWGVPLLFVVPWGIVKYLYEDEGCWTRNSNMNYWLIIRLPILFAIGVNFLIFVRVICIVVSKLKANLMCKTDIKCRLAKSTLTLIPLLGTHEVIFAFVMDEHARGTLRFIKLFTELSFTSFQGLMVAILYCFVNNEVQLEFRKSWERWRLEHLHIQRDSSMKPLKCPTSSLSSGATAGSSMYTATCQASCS
# Procedure, shortened: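 Agonism scored as increased luciferase luminescence driven by cAMP in HEK293 clones carrying GLP-1R. Cells settled 12 hours, received compound for 4-6 hr at 37 deg C, 5% CO2, and were read after 12 min detection reagent at RT.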
# [8] = qHTS of Nrf2 Activators: LOPAC Validation (AID 624149)
# Procedure, shortened: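 AREc32 cells carrying an ARE-driven firefly luciferase were grown overnight in OPTI-MEM with 5% FBS, then exposed to compounds for 24 hr at 37 deg C. Luciferase signal was read after 30 min with Steady-Glo at RT.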
# [9] = HTS Assay for Allosteric Antagonists of the Human D2 Dopamine Receptor: Hit Validation in HTRF (AID 624455);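 note: stable D1 dopamine receptor cell line scored for blocking the D1 response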
# Procedure, shortened: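 Hits were examined in an HTRF assay using cells stably expressing the D1 dopamine receptor, scoring inhibition of the D1-mediated response. The preceding primary screen tracked calcium flux after an EC80 dopamine addition in force-coupled, inducible Hek293 Trex D2 cells.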
# [10] = biological target: Thyroid hormone receptor beta (Homo sapiens) (UniProt P10828); assay: qHTS assay for small molecule antagonists of thyroid hormone receptor beta signaling (AID 588547; active = well fitted inhibition curve with a large enough effect in the signal ratio, with a control signal flat, not every such curve was filed as active; the % refers to the signal ratio; note: potency is the fitted concentration of half-maximal effect;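 for activity change % (negative = inhibition): cells stimulated with 0.4 nM T3 agonist during compound exposure; series mostly up to about 77 µM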); conditions: TR-UAS-bla HEK293, beta-lactamase ratio, antagonist mode, 18 h
# Sequence of Thyroid hormone receptor beta (Homo sapiens) (P10828 whole entry, looked up): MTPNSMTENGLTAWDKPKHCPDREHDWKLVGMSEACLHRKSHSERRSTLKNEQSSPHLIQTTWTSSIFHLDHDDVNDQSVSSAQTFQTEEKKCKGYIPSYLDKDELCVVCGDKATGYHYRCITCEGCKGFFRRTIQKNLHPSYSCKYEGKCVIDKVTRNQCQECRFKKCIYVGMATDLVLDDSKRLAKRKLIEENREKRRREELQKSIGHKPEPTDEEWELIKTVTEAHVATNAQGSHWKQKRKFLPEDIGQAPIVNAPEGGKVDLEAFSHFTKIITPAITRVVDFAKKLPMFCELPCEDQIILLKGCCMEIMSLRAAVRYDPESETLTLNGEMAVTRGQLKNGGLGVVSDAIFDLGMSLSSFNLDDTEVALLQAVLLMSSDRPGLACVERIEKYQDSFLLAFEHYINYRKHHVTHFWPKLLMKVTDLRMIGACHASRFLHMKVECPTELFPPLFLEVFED
# Description: NIH Chemical Genomics Center [NCGC] U.S. Environmental Protection Agency [EPA] National Institutes of Environmental Health Sciences [NIEHS] National Toxicology Program [NTP] NCGC Assay Overview Thyroid hormone receptor (TR) belongs to nuclear hormone receptor superfamily. There are two subtypes for TR: TR-alpha and TR-beta. TR-beta plays a major role in regulating plasma cholesterol levels and it mediates the biological activities of thyroid hormone. Screening environmental chemicals on TR-beta signaling will provide important information for the mechanism of compound action.
# NCGC Assay Protocol Summary Using a beta-lactamase reporter-gene under control of the TR response element, a cell-based assay [GeneBLAzer TR-UAS-bla-GripTite assay developed by Invitrogen] was used to measure TR-beta signaling in antagonist mode. TR-UAS-bla-GripTite HEK 293 cells were used with assay medium containing 2% charcoal/dextran FBS, 0.1 mM NEAA and 1 mM sodium pyruvate. The assay was performed in clear bottom black Greiner 1536-well plates. Library compounds were measured for their ability to inhibit the reporter gene activity. Compounds were screened in a titration series in 1536-well format. The fluorescence intensity (405 nm excitation, 460/530 nm emission) was measured using an EnVision plate reader. […] Concentration-response titration points for each compound were fitted to the Hill equation yielding concentrations of half-maximal inhibition (IC50) and maximal response (efficacy) values. qHTS protocol for TR-beta beta-lactamase assay in antagonist mode [Step] [Parameter] [Value] [Description] 1. Reagent; 5 uL; 2500 cells/well 2. Incubation; 37 C for 4 hrs 3. Compounds; 23 nL; 0.59 nM to 92 uM 4. Controls (DMSO); 23 nL 5. Agonist (Stimulator); 1uL; T3 at 0.4nM (final) concentrations 6. Incubation; 37 C for 18 hrs 7. Detection reagent; 1 uL of CCF4-dye 8. Incubation; RT for 2 hrs 9. Detection; Fluorescence; Envision plate reader
compound,measurement,setting,value
CN1CC(O)c2cc(N=NC(N)=O)c(O)cc21 (stereo not given),Potency,[1],inactive
O=P(O)(O)OC(CO)CO,Potency,[1],inactive
NCCCC(=O)O,outcome,[2],inactive
same,Potency,[3],inactive
same,Potency,[4],inactive
same,outcome,[5],inactive
same,outcome,[6],inactive
same,outcome,[7],inactive
same,outcome,[8],inactive
same,outcome,[9],inactive
CC(=O)S[C@@H]1CC2=CC(=O)CC[C@]2(C)[C@H]2CC[C@@]3(C)[C@@H](CC[C@@]34CCC(=O)O4)[C@H]12,Potency,[10],28.2 µM (active)
COC(C)=O,activity change % (negative = inhibition),[10],-1.11%
same,outcome,[2],inactive
Nc1c(CC(=O)O)cccc1C(=O)c1ccccc1,Potency,[1],inactive
CNC[C@@H]1CC[C@@H](N)[C@@H](O[C@H]2[C@H](O)[C@@H](O[C@H]3OC[C@](C)(O)[C@H](NC)[C@H]3O)[C@H](N)C[C@@H]2N)O1,Potency,[1],inactive
C[N+](C)(CCCCCC[N+](C)(C)C1c2ccccc2-c2ccccc21)C1c2ccccc2-c2ccccc21,Potency,[1],inactive
C1CNCCN1,Potency,[1],inactive
CCCCc1cc2c(=O)c(C(=O)OC)c[nH]c2cc1OCc1ccccc1,Potency,[1],inactive
CS(=O)(=O)OCCCNCCCOS(C)(=O)=O,Potency,[1],inactive
NC(=O)C[C@@H](N)C(=O)O,Potency,[1],inactive
C=Cc1ccccc1,outcome,[2],inactive
same,Potency,[1],inactive
CN1CCN(CCCN2c3ccccc3Sc3ccccc32)CC1,Potency,[1],inactive
CN=C(NC)NCc1ccccc1,Potency,[1],inactive
CC(=O)[C@@]1(O)CC[C@H]2[C@@H]3C=C(Cl)C4=CC(=O)CC[C@]4(C)[C@H]3CC[C@@]21C,Potency,[1],inactive
CCCCCCCCCC(=O)O,activity change % (negative = inhibition),[10],17.7%
same,outcome,[2],inactive
O=S(=O)(O)Oc1ccc(C(c2ccc(OS(=O)(=O)O)cc2)c2ccccn2)cc1,Potency,[1],inactive
O=C(O)CC(O)(CC(=O)O)C(=O)O,outcome,[2],inactive
same,Potency,[1],inactive
CS(=O)(=O)Nc1cc2occ(NC=O)c(=O)c2cc1Oc1ccccc1,Potency,[1],inactive
CCC(=O)O,Potency,[1],inactive
O=P(O)(O)C(Sc1ccc(Cl)cc1)P(=O)(O)O,Potency,[1],inactive
OC(CN1CCCCC1)c1cc(-c2ccccc2)on1 (stereo not given),Potency,[1],inactive
CCCCCCCCCCCCCCCCCC(=O)[O][Al],Potency,[1],inactive
CCCOc1ccc2nc(NC(=O)OC)sc2c1,outcome,[2],inactive
same,Potency,[1],1.14 µM (active)
same,Potency,[3],inactive
same,Potency,[4],inactive
same,outcome,[5],inactive
Cc1ccc(C2(O)CCN(CCCC(=O)c3ccc(F)cc3)CC2)cc1,Potency,[1],inactive
CN(C)Cc1ccccc1,activity change % (negative = inhibition),[10],-0.727%
same,outcome,[2],inactive
C=CCNC1=C2C[C@@H](C)C[C@H](OC)[C@H](O)[C@@H](C)/C=C(\C)[C@H](OC(N)=O)[C@@H](OC)/C=C\C=C(/C)C(=O)NC(=CC1=O)C2=O,Potency,[4],0.0721 µM (active)
same,outcome,[5],inactive
CN[C@H]1CC[C@@H](c2ccc(Cl)c(Cl)c2)c2ccccc21,outcome,[5],inactive
same,outcome,[6],inactive
same,outcome,[7],inactive
same,outcome,[8],inactive
same,outcome,[9],inactive
